# Measured values as given in the supplement of paper PMC11732987, “Enantioselective OTUD7B fragment discovery through chemoproteomics screening and high-throughput optimisation” (Communications Chemistry, 2025).
# A number with no mark means an inactive call.
# Key:
# Assay in all cases: log2 ratio of Biotin-Ahx-Ub-VS probe labelling (fragment/DMSO); higher = less target engagement (more negative = stronger competition), active = hit call of the paper (q ≤ 0.05, log2 ratio ≤ -1)
# Conditions in all cases: compound concentration: 200 uM; treatment time: 3 h
# USP42 = target: T1, USP42 (UniProt Q9H9J4)
# T1 sequence (whole entry): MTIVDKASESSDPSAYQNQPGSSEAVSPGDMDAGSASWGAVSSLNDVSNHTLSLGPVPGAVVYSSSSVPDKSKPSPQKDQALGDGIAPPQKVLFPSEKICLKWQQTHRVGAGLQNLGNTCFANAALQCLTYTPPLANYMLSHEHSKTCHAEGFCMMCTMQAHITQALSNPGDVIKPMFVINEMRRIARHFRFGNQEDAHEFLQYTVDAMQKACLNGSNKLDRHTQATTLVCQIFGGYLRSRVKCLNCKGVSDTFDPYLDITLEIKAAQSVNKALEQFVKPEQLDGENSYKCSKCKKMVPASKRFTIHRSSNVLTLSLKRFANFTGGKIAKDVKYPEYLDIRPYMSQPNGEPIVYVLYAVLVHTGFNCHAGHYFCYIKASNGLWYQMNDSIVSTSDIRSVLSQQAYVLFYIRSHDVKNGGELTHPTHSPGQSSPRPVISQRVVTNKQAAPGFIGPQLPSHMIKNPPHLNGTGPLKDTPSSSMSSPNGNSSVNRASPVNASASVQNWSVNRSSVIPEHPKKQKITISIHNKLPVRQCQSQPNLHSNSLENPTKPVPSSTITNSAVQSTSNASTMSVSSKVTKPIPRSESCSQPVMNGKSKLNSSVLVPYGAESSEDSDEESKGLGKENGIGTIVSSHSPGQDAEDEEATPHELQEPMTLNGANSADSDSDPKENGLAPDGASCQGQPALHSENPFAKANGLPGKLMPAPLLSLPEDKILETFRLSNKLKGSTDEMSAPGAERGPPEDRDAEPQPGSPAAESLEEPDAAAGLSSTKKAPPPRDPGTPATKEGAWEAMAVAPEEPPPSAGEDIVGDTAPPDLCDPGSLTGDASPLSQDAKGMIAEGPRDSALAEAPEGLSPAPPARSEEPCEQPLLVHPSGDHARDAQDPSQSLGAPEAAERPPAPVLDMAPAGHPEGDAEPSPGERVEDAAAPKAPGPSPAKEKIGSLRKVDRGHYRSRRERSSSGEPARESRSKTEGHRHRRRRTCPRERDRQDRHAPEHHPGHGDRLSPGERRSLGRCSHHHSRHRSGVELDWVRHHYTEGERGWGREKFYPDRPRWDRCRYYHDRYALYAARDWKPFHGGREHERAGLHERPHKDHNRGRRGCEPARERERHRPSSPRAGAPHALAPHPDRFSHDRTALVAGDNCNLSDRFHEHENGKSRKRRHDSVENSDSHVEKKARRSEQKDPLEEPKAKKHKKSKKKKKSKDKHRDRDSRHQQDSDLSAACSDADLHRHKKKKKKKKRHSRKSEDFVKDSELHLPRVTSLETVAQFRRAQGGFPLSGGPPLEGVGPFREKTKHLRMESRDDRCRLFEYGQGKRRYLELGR
# Summary of the method: (§1)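 HEK293T lysate (495 µg per sample, in Tris/CHAPS/IGEPAL buffer with protease inhibitors) was exposed in triplicate for 3 h to fragment at 200 µM or to vehicle, then to Biotin-Ahx-Ub-VS at 0.5 µM final for 1 h. Labelled DUBs were enriched on NeutrAvidin, digested with LysC and trypsin, and analysed by diaPASEF LC-MS/MS. Spectronaut label-free quantities were normalised to the global median, and values are average log2 ratios of fragment over vehicle from an unpaired t-test. Only proteins with ≥2 unique peptides were used.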
# USP46 = USP46 (UniProt P62068)
# Summary of the method: as §1
# USP47 = target: T2, USP47 (UniProt Q96K76)
# T2 sequence (whole entry): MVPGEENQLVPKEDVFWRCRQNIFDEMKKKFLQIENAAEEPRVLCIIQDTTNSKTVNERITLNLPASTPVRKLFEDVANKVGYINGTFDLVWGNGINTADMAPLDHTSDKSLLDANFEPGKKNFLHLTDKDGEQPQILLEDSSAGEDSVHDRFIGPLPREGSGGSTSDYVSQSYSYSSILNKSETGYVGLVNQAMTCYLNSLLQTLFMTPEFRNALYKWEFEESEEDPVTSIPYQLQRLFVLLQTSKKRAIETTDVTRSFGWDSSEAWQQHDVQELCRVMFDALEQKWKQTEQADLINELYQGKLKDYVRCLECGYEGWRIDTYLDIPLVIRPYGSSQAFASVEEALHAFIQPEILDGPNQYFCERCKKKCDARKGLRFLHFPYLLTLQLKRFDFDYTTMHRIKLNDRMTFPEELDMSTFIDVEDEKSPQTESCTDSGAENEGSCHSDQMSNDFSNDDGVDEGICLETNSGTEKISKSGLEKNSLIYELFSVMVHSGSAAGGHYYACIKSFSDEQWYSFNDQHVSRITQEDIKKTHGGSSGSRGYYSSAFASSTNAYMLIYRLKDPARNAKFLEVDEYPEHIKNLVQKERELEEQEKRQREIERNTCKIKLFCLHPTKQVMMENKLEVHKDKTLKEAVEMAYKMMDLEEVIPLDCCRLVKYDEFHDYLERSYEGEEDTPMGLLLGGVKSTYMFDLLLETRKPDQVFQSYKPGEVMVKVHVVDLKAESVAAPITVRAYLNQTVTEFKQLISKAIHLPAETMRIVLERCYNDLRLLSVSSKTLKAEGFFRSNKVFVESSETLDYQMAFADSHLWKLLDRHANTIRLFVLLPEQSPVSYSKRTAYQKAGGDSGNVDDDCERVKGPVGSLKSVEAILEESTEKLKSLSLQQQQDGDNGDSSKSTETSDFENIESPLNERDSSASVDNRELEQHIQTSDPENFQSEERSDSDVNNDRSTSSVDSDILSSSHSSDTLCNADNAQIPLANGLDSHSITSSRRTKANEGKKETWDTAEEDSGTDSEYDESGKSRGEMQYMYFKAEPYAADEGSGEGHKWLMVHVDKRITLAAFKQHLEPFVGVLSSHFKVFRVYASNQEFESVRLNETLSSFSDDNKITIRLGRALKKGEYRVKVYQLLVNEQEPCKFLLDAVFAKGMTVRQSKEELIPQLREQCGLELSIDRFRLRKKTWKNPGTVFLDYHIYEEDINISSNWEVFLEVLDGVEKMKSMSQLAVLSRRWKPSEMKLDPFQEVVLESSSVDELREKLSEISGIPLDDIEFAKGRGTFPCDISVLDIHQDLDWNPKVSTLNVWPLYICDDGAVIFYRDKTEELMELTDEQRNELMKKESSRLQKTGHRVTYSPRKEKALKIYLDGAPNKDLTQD
# Summary of the method: as §1
# USP48 = target: T3, USP48 (UniProt Q86UV5)
# T3 sequence (whole entry): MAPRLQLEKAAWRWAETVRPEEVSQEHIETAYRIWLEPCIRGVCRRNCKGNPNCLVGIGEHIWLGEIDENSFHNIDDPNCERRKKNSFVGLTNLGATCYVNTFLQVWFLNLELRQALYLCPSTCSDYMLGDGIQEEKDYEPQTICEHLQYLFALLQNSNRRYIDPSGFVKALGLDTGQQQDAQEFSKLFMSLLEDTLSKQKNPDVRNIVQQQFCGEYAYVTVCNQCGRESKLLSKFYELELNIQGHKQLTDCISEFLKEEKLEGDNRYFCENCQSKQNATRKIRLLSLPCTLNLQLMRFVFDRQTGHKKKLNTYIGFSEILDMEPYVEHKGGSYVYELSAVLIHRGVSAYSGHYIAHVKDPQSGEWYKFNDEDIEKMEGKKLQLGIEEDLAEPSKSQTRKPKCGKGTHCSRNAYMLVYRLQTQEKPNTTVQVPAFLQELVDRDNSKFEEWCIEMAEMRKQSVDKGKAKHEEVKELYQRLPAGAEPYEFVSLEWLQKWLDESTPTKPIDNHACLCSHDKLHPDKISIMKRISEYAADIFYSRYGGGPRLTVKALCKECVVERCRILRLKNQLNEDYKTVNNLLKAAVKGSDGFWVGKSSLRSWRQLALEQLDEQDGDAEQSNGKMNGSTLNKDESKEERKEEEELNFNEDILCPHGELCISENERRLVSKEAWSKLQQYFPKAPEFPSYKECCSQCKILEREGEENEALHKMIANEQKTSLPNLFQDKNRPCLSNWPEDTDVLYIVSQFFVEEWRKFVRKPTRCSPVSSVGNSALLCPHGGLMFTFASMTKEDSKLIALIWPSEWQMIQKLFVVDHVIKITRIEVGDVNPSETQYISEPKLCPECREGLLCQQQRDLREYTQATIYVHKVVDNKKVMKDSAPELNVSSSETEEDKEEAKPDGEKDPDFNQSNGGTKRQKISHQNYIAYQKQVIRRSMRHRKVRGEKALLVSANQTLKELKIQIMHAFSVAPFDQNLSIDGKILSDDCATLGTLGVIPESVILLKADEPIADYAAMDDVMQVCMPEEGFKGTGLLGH
# Summary of the method: as §1
# USP5 = target: T4, USP5 (UniProt P45974)
# T4 sequence (whole entry): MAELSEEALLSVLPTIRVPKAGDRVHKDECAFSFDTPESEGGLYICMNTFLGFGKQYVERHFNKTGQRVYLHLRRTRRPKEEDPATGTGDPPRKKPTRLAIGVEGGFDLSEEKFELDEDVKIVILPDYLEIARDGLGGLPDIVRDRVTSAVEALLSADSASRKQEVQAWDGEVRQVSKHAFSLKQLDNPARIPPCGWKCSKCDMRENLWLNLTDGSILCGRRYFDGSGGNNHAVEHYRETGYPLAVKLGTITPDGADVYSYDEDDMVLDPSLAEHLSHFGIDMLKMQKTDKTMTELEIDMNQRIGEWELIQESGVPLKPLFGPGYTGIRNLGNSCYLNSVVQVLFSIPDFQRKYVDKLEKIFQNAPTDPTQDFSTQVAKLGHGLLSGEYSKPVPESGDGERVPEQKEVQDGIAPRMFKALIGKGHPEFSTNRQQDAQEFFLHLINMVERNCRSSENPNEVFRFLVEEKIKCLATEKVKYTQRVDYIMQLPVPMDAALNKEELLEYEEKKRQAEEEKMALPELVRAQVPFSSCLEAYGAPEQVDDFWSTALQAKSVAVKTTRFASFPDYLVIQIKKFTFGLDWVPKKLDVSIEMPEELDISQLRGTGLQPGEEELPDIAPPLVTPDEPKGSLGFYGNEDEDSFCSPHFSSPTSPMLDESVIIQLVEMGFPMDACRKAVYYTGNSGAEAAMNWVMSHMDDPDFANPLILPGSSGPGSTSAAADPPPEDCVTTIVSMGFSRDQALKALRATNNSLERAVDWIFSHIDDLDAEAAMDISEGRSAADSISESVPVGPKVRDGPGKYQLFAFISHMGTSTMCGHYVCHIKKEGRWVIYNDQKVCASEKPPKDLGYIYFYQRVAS
# Summary of the method: as §1
# USP54 = USP54 (UniProt Q70EL1)
# Summary of the method: as §1
# USP7 = USP7 (UniProt Q93009)
# Summary of the method: as §1
# USP8 = target: T5, USP8 (UniProt P40818)
# T5 sequence (whole entry): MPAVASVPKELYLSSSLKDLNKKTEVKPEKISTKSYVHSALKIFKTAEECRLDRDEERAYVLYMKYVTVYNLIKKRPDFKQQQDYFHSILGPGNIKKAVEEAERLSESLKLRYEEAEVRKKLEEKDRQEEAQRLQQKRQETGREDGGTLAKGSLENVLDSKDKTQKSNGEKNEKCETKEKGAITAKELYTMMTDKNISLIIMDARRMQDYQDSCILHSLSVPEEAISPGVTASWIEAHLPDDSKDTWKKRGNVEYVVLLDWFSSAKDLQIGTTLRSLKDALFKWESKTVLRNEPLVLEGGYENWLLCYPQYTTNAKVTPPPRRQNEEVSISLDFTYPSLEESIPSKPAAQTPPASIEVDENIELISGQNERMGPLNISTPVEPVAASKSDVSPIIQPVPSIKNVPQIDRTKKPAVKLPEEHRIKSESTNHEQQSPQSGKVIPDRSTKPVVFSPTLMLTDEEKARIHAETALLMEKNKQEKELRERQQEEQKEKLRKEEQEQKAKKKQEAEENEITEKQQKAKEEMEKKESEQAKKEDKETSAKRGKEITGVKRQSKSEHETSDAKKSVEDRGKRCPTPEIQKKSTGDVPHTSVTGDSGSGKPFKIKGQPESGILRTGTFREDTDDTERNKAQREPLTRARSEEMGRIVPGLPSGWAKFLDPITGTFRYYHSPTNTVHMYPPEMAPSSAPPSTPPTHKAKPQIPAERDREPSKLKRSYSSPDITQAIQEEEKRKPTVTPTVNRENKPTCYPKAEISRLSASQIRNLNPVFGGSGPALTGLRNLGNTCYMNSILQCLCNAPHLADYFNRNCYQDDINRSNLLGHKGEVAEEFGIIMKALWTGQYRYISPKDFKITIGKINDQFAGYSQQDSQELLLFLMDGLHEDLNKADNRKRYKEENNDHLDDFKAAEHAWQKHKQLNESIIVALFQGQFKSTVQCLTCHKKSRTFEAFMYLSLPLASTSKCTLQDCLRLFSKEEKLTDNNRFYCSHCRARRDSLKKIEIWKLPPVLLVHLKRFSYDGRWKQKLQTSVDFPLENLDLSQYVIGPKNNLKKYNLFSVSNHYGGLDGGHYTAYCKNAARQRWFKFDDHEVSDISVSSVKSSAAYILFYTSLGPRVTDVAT
# Summary of the method: as §1
# Sequence of USP54 (Q70EL1 whole entry): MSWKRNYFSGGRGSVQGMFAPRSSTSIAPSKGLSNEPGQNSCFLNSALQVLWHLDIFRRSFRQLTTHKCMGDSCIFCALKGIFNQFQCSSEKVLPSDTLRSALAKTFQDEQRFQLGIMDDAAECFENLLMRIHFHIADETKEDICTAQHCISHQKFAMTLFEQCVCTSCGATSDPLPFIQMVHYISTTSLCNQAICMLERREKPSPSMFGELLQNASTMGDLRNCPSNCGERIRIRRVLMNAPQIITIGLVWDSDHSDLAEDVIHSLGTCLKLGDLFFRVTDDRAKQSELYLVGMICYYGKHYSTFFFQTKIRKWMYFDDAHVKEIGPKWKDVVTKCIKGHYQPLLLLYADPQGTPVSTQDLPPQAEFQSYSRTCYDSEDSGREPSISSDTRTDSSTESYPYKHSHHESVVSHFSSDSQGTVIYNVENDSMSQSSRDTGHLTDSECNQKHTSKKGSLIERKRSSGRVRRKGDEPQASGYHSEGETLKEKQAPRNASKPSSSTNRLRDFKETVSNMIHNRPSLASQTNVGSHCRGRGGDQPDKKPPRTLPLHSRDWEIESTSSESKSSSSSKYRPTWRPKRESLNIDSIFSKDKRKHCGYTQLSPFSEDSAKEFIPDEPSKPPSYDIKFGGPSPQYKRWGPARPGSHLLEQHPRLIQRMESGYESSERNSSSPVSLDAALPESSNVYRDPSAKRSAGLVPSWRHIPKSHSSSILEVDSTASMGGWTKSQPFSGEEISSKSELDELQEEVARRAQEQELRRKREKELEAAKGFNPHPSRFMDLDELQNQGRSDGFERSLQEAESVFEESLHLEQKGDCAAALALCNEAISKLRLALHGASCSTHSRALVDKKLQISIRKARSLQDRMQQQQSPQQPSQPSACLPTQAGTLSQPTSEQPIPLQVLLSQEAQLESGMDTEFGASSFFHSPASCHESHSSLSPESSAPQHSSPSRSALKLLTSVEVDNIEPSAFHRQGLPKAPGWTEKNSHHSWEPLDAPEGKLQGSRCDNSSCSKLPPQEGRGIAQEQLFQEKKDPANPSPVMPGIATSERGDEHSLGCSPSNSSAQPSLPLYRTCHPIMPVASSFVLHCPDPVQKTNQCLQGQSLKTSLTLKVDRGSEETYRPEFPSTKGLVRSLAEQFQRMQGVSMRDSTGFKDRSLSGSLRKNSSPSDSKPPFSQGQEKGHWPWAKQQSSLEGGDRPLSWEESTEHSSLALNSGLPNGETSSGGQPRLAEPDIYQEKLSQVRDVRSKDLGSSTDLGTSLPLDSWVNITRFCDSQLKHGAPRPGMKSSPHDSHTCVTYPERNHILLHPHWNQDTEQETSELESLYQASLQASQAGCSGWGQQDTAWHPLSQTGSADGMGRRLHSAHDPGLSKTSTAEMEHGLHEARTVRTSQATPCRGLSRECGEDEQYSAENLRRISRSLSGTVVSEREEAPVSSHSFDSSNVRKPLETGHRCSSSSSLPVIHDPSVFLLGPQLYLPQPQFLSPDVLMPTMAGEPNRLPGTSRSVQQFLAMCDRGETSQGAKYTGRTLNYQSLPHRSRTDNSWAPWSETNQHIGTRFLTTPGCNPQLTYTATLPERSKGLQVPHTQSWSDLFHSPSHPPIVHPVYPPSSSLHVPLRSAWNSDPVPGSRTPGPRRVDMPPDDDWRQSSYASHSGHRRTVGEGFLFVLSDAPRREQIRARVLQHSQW
# Sequence of USP7 (Q93009 whole entry, looked up): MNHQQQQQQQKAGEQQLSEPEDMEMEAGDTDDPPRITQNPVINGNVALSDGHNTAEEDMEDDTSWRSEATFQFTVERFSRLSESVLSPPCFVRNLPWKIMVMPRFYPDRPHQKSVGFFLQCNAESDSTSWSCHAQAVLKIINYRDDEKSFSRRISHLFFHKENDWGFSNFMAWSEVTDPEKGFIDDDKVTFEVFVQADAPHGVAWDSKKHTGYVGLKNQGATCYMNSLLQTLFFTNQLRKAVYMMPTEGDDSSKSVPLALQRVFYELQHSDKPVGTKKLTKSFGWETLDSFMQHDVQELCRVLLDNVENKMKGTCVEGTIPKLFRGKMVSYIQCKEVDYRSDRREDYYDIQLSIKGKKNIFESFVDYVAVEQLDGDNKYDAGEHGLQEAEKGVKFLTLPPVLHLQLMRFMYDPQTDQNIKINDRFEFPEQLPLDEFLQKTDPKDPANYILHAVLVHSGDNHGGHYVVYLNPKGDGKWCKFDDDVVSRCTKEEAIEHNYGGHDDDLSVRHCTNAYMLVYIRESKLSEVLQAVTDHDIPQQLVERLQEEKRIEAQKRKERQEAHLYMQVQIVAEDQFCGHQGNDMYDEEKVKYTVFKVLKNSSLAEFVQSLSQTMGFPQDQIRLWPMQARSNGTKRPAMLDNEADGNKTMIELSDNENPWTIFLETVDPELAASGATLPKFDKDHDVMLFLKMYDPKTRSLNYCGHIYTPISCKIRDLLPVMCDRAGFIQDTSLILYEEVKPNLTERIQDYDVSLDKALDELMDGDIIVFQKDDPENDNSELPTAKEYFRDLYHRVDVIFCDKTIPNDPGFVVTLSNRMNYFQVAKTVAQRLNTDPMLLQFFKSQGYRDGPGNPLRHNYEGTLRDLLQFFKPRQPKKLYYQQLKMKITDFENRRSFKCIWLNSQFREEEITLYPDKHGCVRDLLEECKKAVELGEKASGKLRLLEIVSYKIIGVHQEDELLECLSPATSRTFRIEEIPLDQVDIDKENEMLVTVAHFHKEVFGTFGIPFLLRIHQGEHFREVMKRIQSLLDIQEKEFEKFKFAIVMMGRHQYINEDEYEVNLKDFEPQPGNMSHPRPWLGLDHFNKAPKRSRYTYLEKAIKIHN
# Sequence of USP46 (P62068 whole entry): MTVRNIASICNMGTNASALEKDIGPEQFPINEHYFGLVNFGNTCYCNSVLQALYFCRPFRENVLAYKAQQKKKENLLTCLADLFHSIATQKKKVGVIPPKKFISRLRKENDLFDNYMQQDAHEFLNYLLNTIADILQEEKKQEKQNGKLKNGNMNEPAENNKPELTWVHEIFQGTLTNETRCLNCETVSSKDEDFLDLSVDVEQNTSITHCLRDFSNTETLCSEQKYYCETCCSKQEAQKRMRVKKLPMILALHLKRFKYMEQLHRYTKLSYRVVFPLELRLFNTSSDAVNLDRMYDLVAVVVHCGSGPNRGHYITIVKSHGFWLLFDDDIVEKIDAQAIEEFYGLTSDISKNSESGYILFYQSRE
structure (smiles),measurement,setting,value
Cc1conc1C1CN(C(=O)CCl)C1,log2 ratio of Biotin-Ahx-Ub-VS probe labelling,USP42,0.317
same,log2 ratio of Biotin-Ahx-Ub-VS probe labelling,USP46,-0.643
same,log2 ratio of Biotin-Ahx-Ub-VS probe labelling,USP47,-0.971
same,log2 ratio of Biotin-Ahx-Ub-VS probe labelling,USP48,-0.753
same,log2 ratio of Biotin-Ahx-Ub-VS probe labelling,USP5,-0.555
same,log2 ratio of Biotin-Ahx-Ub-VS probe labelling,USP54,1.02
same,log2 ratio of Biotin-Ahx-Ub-VS probe labelling,USP7,-1.04 (active)
same,log2 ratio of Biotin-Ahx-Ub-VS probe labelling,USP8,-0.915
